Experiment [1] has as its system 5-hydroxytryptamine receptor 2C (pig). Put plainly: NVS_GPCR_p5HT2C: NovaScreen (NVS) G Protein-Coupled Receptor Assay for pig Serotonin, 5-Hydroxytryptamine Receptor 2C (5HT2C) (AID 2283288). Summed up: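 Radioligand displacement on membranes from pig choroid plexus, detected by filter scintillation counting after 1 h. Tested first at a single 25 uM in duplicate, then in concentration-response for actives; DMSO served as baseline.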

Experiment [2] deals with human Neurokinin, NK2 Receptor, TACR2 (gene 6865) (UniProt P21452). Put plainly: NVS_GPCR_hNK2: NovaScreen (NVS) G Protein-Coupled Receptor Assay for human Neurokinin, NK2 Receptor (AID 2283278).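 Also: actives reduce bound radioligand signal relative to DMSO baseline.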 Summed up: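 Filter-based scintillation counting measured radioligand bound to receptor extracted from CHO cells, 4 hours after compound addition. Chemicals screened first at 25 uM in duplicate, with actives retested in concentration series relative to DMSO.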
Sequence of human Neurokinin, NK2 Receptor, TACR2 (gene 6865) (P21452 whole entry, looked up): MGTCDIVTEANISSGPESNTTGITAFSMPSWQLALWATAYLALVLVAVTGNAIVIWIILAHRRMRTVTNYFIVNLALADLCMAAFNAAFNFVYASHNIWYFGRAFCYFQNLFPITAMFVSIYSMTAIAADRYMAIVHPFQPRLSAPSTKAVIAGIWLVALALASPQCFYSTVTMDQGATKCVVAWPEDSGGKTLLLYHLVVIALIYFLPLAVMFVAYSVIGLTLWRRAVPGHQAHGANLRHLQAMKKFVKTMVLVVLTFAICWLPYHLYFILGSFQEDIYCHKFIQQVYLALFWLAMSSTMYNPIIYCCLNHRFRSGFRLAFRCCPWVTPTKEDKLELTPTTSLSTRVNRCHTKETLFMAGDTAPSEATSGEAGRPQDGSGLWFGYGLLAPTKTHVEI

The target of experiment [3] is human Purinergic Receptor P2Y, P2RY1 (gene 5028) (UniProt P47900). Put plainly: NVS_GPCR_hPY2: NovaScreen (NVS) G Protein-Coupled Receptor Assay for human Purinergic Receptor P2Y (AID 2283281). The method, boiled down: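 Filtration scintillation readout of radioligand displacement on U937 extract, measured 1 h post-dosing. Single 25 uM duplicate screen, then singleton concentration series to 50 uM for chemicals passing threshold; DMSO as baseline.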
Sequence of human Purinergic Receptor P2Y, P2RY1 (gene 5028) (P47900 whole entry, looked up): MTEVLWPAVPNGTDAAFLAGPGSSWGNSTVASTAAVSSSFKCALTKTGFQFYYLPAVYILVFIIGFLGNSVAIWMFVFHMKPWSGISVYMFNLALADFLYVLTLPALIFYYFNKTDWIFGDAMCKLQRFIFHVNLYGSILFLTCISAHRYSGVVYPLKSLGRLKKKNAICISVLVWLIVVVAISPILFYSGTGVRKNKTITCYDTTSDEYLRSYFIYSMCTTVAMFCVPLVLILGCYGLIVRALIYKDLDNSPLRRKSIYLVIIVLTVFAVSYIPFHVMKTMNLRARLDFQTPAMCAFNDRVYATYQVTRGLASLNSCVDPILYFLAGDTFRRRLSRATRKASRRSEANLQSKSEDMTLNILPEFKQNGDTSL

For experiment [4], the target named is human Vasopressin 1A Receptor (V1A), AVPR1A (gene 552) (UniProt P37288). Put plainly: NVS_GPCR_hV1A: NovaScreen (NVS) G Protein-Coupled Receptor Assay for human Vasopressin 1A Receptor (V1A) (AID 2283284). Summed up:
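Single-concentration duplicate screen at 25 uM, with concentration-response follow-up (top 50 uM) for actives. The assay measured displacement of a radioligand from human platelet-derived receptor after 1.5 h, detected by filtration and scintillation counting.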

The target of experiment [5] is human Thromboxane A2 Receptor (TXA2), TBXA2R (gene 6915) (UniProt P21731). Put plainly: NVS_GPCR_hTXA2: NovaScreen (NVS) G Protein-Coupled Receptor Assay for human Thromboxane A2 Receptor (TXA2) (AID 2283282).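 Also: actives reduce bound radioligand signal relative to DMSO baseline.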 Summed up: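 Human platelet-derived receptor preparation incubated with test chemical and radiolabelled ligand for 1 hour, cell-free. Bound label was separated by filtration and counted; displacement relative to DMSO controls gave activity, screened at 25 uM, then titrated.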
Sequence of human Thromboxane A2 Receptor (TXA2), TBXA2R (gene 6915) (P21731 whole entry, looked up): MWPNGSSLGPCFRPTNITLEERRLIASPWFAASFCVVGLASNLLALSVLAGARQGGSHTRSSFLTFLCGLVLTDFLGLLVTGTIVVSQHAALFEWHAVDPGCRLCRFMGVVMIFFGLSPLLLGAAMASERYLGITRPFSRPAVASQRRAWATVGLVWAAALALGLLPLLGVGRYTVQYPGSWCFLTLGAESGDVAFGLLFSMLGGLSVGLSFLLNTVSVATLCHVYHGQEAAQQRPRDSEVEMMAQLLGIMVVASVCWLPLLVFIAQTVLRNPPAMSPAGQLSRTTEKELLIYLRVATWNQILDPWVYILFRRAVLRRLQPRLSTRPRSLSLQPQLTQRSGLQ

The target in experiment [6] is mouse Cholecystokinin, CCK1 Receptor (CCKA), Cckar (gene 12425) (UniProt O08786). The experiment can be described thus: NVS_GPCR_mCCKAPeripheral: NovaScreen (NVS) G Protein-Coupled Receptor Assay for mouse Cholecystokinin, CCK1 Receptor (CCKA) (AID 2283285). The method, boiled down: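 Chemicals were first screened in duplicate at 25 uM, with those meeting threshold (e.g., 30% inhibition) retested in singleton concentration series to 50 uM maximum. Binding of radioligand to mouse pancreatic membranes was read after 2 h by filtration and scintillation counting.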
Sequence of mouse Cholecystokinin, CCK1 Receptor (CCKA), Cckar (gene 12425) (O08786 whole entry, looked up): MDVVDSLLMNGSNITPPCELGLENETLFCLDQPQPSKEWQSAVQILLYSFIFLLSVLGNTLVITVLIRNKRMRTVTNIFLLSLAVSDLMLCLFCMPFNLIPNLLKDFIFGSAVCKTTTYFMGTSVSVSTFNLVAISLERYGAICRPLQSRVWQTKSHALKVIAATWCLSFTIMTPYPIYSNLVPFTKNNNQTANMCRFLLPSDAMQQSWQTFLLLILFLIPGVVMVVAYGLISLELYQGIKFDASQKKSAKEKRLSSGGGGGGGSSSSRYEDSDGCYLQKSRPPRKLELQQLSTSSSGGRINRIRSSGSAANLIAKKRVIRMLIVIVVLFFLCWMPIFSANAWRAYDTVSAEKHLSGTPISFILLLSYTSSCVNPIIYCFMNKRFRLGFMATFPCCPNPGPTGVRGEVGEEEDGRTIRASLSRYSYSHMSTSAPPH

For experiment [7], the target named is human Opioid Receptor Mu (Opiate Mu), OPRM1 (gene 4988) (UniProt P35372). The experiment can be described thus: NVS_GPCR_hOpiate_mu: NovaScreen (NVS) G Protein-Coupled Receptor Assay for human Opioid Receptor Mu (Opiate Mu) (AID 2283290).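 Also: hits lower bound tracer signal versus DMSO meaning displacement of the ligand.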 Summed up: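 CHO-derived receptor protein, cell-free; radioligand displacement, filtration + scintillation counting, read at 2.5 h. DMSO = negative control/baseline. Primary: 25 uM single conc, duplicate; secondary: concentration series.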
Sequence of human Opioid Receptor Mu (Opiate Mu), OPRM1 (gene 4988) (P35372 whole entry, looked up): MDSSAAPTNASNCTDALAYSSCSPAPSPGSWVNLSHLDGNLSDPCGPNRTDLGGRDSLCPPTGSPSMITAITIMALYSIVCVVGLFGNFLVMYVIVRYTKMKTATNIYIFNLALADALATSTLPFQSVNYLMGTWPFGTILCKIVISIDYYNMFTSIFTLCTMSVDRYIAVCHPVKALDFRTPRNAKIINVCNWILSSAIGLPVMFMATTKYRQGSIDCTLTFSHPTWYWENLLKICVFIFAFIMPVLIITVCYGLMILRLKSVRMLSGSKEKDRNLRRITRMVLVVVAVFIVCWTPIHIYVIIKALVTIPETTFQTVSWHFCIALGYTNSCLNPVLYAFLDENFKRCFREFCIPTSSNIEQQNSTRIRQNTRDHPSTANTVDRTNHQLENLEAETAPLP

For experiment [8], the target named is mouse Cholecystokinin, CCK2 Receptor (CCKB), Cckbr (gene 12426) (UniProt P56481). The experiment can be described thus: NVS_GPCR_mCKKBCentral: NovaScreen (NVS) G Protein-Coupled Receptor Assay for mouse Cholecystokinin, CCK2 Receptor (CCKB) (AID 2283293). Summed up:
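Mouse forebrain membrane preparation incubated 2 h with chemical and radioligand; bound radioactivity counted after filtration. Single-concentration duplicate screen at 25 uM, then concentration series to 50 uM max for hits, DMSO as baseline.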

Experiment [9] concerns the target guinea pig Serotonin, 5-Hydroxytryptamine Receptor 4 (5HT4), HTR4 (gene 100135548) (UniProt O70528). The experiment can be described thus: NVS_GPCR_g5HT4: NovaScreen (NVS) G Protein-Coupled Receptor Assay for guinea pig Serotonin, 5-Hydroxytryptamine Receptor 4 (5HT4) (AID 2283294). The method, boiled down: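 Compounds first screened in duplicate at 25 uM, actives followed up in concentration series. Binding measured as displacement of specific radioligand from guinea pig striatal membranes, 1 h, filter-based scintillation read-out versus DMSO baseline.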

The subject of experiment [10] is rabbit Platelet Activating Factor Receptor (PAF), gene 100354046. The experiment can be described thus: NVS_GPCR_rabPAF: NovaScreen (NVS) G Protein-Coupled Receptor Assay for rabbit Platelet Activating Factor Receptor (PAF) (AID 2283287). Summed up: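 Rabbit platelet membrane preparation; radioligand displacement read by filter-based scintillation counting 1 h after dosing, loss of signal versus DMSO. Primary screen in duplicate at 25 uM, actives followed up in concentration series.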

Experiment [11] has as its target human Neurotensin Receptor (NTS), NTSR1 (gene 4923) (UniProt P30989). Put plainly: NVS_GPCR_hNTS: NovaScreen (NVS) G Protein-Coupled Receptor Assay for human Neurotensin Receptor (NTS) (AID 2283279). Summed up:
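Compounds competed with a radiolabelled ligand for binding to CHO-derived human neurotensin receptor; bound signal counted after filtration, 1 h. Screened first at a single concentration of 25 uM in duplicate, then concentration series to 50 uM maximum for actives.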

Experiment [12] addresses rat Serotonin, 5-Hydroxytryptamine Receptor 1 (5HT1), Non-Selective Binding, Htr1a (gene 24473) (UniProt P19327). The experiment can be described thus: NVS_GPCR_r5HT1_NonSelective: NovaScreen (NVS) G Protein-Coupled Receptor Assay for rat Serotonin, 5-Hydroxytryptamine Receptor 1 (5HT1), Non-Selective Binding (AID 2283286). Summed up: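 Binding of a radioligand to rat cortex membranes is read by filtration and scintillation counting after 1 h. Compounds were screened at 25 uM in duplicate. Actives were then titrated to a top of 50 uM. DMSO is the baseline.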

Experiment [13] has as its target human Opioid Receptor Delta 1 (Opiate D1), OPRD1 (gene 4985) (UniProt P41143). Put plainly: NVS_GPCR_hOpiate_D1: NovaScreen (NVS) G Protein-Coupled Receptor Assay for human Opioid Receptor Delta 1 (Opiate D1) (AID 2283280). Summed up: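 Membrane preparations from CHO cells bearing the human receptor were incubated 1 h with test chemical, and bound radioligand was counted after filtration. Actives from 25 uM duplicate screening were retested in concentration-response.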

In experiment [14] the target is guinea pig Bradykinin Receptor B2 (BK2), BDKRB2 (gene 100135486) (UniProt O70526). The experiment can be described thus: NVS_GPCR_gBK2: NovaScreen (NVS) G Protein-Coupled Receptor Assay for guinea pig Bradykinin Receptor B2 (BK2) (AID 2283292). The method, boiled down:
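Guinea pig ileum membrane preparation incubated 1 h with radioligand and test chemical; bound counts measured after filtration. Primary duplicate screening at 25 uM, then singleton concentration series with a 50 uM top dose; DMSO as baseline.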

Experiment [15] has as its system rat Adrenergic, Alpha 1B Receptor (Adra1B), gene 24173. Put plainly: NVS_GPCR_rAdra1B: NovaScreen (NVS) G Protein-Coupled Receptor Assay for rat Adrenergic, Alpha 1B Receptor (Adra1B) (AID 2283297). The method, boiled down: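 Filter-binding radioligand competition on membranes from rat liver, read after 1 h by scintillation counting. Single-concentration duplicate screen at 25 uM, followed by concentration-response on actives, normalised to DMSO.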

In experiment [16] the test system is guinea pig Atrionatriuretic Peptide Receptor A (ANPA), gene 100135578. Put plainly: NVS_GPCR_gANPA: NovaScreen (NVS) G Protein-Coupled Receptor Assay for guinea pig Atrionatriuretic Peptide Receptor A (ANPA) (AID 2283291). Summed up:
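Displacement of specific radioligand from guinea pig cerebellum membranes was read by scintillation after 1 h. A duplicate single-point screen at 25 uM was followed by a concentration series up to 50 uM, analysed relative to DMSO.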

Experiment [17] concerns the target rat Adrenergic Receptor, Beta (Adrb), Non-selective Binding, Adrb1 (gene 24925) (UniProt P18090). The experiment can be described thus: NVS_GPCR_rAdrb_NonSelective: NovaScreen (NVS) G Protein-Coupled Receptor Assay for rat Adrenergic Receptor, Beta (Adrb), Non-selective Binding (AID 2283298). The method, boiled down:
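Rat cortical membranes incubated 1 h with beta-adrenergic radioligand and test chemical; bound ligand measured by filtration and scintillation counting. Screen at 25 uM duplicate, then concentration series with 50 uM maximum; loss of signal versus DMSO.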

Experimental findings from PubChem BioAssay (EPA / NIEHS) are described below.

For orientation: AC50 means the concentration giving half of the maximal activity seen.

SMILES strings stand for the structures. Results filed as inconclusive are left out. Active and inactive are the calls of the source. The calls were made as follows: active = hit-call score of the fitted dose curve at least 0.9, where 1 is the maximum; inconclusive = response in the unintended direction; inactive = score below 0.9.

Sequence of human Vasopressin 1A Receptor (V1A), AVPR1A (gene 552) (P37288 whole entry, looked up): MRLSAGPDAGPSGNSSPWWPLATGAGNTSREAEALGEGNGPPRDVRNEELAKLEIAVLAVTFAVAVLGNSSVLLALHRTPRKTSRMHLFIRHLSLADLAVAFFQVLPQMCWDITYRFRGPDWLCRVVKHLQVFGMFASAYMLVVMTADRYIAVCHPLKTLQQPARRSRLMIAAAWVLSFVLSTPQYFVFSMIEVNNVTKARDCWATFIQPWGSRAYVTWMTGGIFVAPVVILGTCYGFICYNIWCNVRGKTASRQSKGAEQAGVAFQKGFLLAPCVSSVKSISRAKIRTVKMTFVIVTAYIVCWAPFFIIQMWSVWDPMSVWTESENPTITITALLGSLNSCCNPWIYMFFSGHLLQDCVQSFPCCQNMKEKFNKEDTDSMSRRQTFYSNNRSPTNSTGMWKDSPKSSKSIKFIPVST
Sequence of human Opioid Receptor Delta 1 (Opiate D1), OPRD1 (gene 4985) (P41143 whole entry, looked up): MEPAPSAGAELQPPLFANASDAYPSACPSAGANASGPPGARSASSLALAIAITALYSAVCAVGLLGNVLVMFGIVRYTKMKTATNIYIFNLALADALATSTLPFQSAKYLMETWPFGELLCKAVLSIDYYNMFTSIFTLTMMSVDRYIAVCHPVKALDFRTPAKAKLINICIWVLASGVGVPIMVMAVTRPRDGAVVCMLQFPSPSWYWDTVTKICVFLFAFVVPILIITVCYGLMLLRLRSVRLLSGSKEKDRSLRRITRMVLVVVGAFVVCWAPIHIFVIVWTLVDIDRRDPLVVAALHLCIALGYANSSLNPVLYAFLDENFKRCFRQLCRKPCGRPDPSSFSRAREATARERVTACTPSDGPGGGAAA
Sequence of guinea pig Serotonin, 5-Hydroxytryptamine Receptor 4 (5HT4), HTR4 (gene 100135548) (O70528 whole entry, looked up): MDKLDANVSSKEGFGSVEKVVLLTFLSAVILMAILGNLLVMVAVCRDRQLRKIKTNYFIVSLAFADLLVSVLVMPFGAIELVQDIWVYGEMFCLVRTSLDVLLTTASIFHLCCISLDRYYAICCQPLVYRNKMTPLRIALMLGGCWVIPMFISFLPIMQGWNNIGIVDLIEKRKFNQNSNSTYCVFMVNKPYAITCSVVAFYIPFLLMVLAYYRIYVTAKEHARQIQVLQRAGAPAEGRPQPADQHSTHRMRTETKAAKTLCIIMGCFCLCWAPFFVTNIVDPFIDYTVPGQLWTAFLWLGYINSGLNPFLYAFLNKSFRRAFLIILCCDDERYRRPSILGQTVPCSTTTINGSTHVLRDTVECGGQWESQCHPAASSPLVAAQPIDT
Sequence of rat Adrenergic Receptor, Beta (Adrb), Non-selective Binding, Adrb1 (gene 24925) (P18090 whole entry, looked up): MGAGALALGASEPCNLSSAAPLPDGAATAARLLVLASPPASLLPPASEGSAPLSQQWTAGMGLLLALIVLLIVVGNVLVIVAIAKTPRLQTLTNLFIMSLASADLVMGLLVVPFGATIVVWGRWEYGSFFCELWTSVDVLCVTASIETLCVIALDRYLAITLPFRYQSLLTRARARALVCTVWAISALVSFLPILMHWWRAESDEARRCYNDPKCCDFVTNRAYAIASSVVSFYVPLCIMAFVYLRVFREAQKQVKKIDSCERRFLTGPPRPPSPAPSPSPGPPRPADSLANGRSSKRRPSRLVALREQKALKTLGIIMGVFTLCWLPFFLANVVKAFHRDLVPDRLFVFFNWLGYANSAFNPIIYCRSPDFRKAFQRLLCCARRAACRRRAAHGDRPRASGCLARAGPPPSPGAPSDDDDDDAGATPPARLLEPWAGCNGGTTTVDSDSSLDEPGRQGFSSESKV
Sequence of guinea pig Bradykinin Receptor B2 (BK2), BDKRB2 (gene 100135486) (O70526 whole entry, looked up): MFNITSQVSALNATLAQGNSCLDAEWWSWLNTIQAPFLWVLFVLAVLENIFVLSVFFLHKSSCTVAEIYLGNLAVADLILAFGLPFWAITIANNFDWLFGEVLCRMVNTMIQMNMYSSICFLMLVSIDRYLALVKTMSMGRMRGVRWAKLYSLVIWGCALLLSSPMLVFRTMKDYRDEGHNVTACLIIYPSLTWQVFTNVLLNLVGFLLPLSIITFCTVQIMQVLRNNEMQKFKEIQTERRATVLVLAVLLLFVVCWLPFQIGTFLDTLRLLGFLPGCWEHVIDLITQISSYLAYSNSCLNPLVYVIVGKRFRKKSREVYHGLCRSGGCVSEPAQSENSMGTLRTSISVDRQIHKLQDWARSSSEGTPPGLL
Sequence of human Neurotensin Receptor (NTS), NTSR1 (gene 4923) (P30989 whole entry, looked up): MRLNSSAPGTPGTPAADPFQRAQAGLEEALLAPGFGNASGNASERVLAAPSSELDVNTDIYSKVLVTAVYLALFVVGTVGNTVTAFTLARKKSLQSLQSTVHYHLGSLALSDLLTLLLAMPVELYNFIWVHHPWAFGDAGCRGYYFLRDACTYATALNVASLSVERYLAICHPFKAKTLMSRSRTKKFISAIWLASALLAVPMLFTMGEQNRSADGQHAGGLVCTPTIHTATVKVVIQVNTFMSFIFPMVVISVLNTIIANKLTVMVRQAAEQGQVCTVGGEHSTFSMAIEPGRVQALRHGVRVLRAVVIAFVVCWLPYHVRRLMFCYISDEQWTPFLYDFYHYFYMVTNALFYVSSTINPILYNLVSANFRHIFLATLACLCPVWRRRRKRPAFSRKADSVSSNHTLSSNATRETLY
Sequence of mouse Cholecystokinin, CCK2 Receptor (CCKB), Cckbr (gene 12426) (P56481 whole entry, looked up): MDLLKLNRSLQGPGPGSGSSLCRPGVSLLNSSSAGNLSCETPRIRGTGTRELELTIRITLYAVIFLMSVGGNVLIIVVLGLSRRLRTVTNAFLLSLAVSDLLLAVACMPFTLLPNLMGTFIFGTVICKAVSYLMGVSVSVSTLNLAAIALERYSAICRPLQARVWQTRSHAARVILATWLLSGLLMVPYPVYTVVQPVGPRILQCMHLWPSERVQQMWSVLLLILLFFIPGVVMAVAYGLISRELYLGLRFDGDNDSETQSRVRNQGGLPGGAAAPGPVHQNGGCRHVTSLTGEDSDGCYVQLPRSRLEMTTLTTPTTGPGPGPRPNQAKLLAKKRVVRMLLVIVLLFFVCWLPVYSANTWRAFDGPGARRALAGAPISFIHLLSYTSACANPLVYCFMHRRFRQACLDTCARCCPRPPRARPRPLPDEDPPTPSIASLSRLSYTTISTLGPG

`Cc1cc(O)ccc1Cl`: in [1], the AC50 was 9.65 µM (active).

With `Oc1c(Cl)c(Cl)c(Cl)c(Cl)c1Cl`, the call in experiment [2], in experiment [3] and in [4] was inactive.

As to `O=C(O)C(F)(F)C(F)(F)C(F)(F)C(F)(F)C(F)(F)C(F)(F)C(F)(F)C(F)(F)F`, in [5], the AC50 is 6.2 µM (active).

Consider `CC(C)(c1ccccc1)c1ccc(O)cc1`, for which the AC50 in [2] is 25 µM (active); in [6], 18.2 µM (active); in [1] it was 17.9 µM (active); in [7], 11.8 µM (active); in experiment [8], 18.5 µM (active); in [9], 23.7 µM (active).

As to `CCOC(=O)C(O)(c1ccc(Cl)cc1)c1ccc(Cl)cc1`, in experiment [5], the result was inactive. Further, the AC50 in experiment [6] was 11.7 µM (active); in experiment [10], 7.46 µM (active).

As for `Cc1cc2c3c(c1)C(c1ccccc1)=N[C@@H](NC(=O)c1ccncc1)C(=O)N3CC2`, the compound was called inactive in [2], in experiment [11] and in experiment [5]. Further, the results for the AC50 in experiment [6] and in [12] were 19.9 µM (active) and 6.17 µM (active), respectively.

Consider `O=C(O)C(F)(F)C(F)(F)C(F)(F)C(F)(F)C(F)(F)C(F)(F)C(F)(F)C(F)(F)C(F)(F)F`, for which the AC50 in experiment [13] was 16.4 µM (active); in [5], 25 µM (active); in experiment [7], 25 µM (active). For the same compound, in experiment [3], the compound was called inactive.

In the case of `CC(C)(O)C(=O)Nc1ccc([N+](=O)[O-])c(C(F)(F)F)c1`, the compound was classed as inactive in experiment [3]. Also, the AC50 in experiment [1] is 19.2 µM (active).

In the case of `Cc1ccc(O)c(C)c1`, in experiment [4], the AC50 was 0.12 µM (active). The result in [1] and in experiment [14] was inactive.

In the case of `Nc1ccc(-c2ccc(N)cc2)cc1`, the outcome in experiment [15] was inactive.

As for `O=S(=O)(O)C(F)(F)C(F)(F)C(F)(F)C(F)(F)C(F)(F)C(F)(F)F`, the AC50 in experiment [5] was 14.5 µM (active). In experiment [16], the call was inactive.

Take `O=C(N[C@H]1CN2CCC1CC2)c1cc2ccoc2cn1`: the AC50 in experiment [9] is 16.4 µM (active); in [15], 11 µM (active). The compound was classed as inactive in experiment [17].

Take `CCCCCCCCCc1ccc(O)cc1`: in [3], the call was inactive.

In the case of `ClC1=C(Cl)[C@]2(Cl)[C@@H]3[C@H]4C[C@H]([C@@H]5O[C@H]45)[C@@H]3[C@@]1(Cl)C2(Cl)Cl`, the result in experiment [16] was inactive.

Take `C[C@]12CCC(=O)C=C1CC[C@@H]1[C@@H]2CC[C@@]2(C)[C@H]1CC[C@]2(C)O`: the call in [13] and in experiment [7] was inactive.
